From PubChem
This is a sample that favours compounds with a hit; in the whole collection about 6% have one here.
Sfp PPTase inh = blocks B. subtilis Sfp PPTase activity; Q9F4F7; Potency, µM, for the others: largest response in the series, negative = inhibition, usual class: inhibitors; AID 1490; Biochemical Sfp PPTase activity, qHTS; 310,000 tested, 3.5% active;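 note: the enzyme is Sfp with the accession as filed and its product quenches rhodamine fluorescence; 0% = enzyme reaction without inhibitor and -100% = no enzyme wells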
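Compounds were incubated with enzyme (final 15 nM) for 15 min at room temperature before substrate addition started the reaction. Fluorescence at 525 nm excitation, 598 nm emission was recorded immediately and after 30 minutes.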
VDR inh = vitamin D3 receptor (human) inhibition | VDR-SRC2-3 peptide fluorescence polarization, 2 h | 400,000 tested, 0.93% active | P11473 | Potency, µM, without a hit: max response, negative = inhibition, hits mostly inhibitors
Target sequence (P11473 whole entry, looked up): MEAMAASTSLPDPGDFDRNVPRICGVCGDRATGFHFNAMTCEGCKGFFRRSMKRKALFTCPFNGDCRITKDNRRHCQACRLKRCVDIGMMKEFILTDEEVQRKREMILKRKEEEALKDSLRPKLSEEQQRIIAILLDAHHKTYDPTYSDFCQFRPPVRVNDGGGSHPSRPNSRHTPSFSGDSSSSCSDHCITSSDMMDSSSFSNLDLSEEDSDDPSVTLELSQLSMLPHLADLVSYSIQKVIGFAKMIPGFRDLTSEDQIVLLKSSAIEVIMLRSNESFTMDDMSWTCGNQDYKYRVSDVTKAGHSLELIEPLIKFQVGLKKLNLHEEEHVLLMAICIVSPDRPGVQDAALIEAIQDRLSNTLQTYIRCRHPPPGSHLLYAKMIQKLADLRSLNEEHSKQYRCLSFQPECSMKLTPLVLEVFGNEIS
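After 23 nl compound addition and a short centrifugation, plates sat for 2 hours at ambient temperature; polarization of fluorescence then indicated loss of VDR binding to peptide SRC2-3.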
Tau fluor cs = counter-screen for tau fibril formation inhibitors. tau K18 P301L Alexa594 fluorescence, heparin fibrillization. Potency, µM (doses to about 57.7 µM), inactives show top-dose activity change, negative = decrease. 280,000 tested, 0.93% active; note: nearly all actives have a fitted effect of over 55% in size
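Human K18 P301L tau (15 uM unlabeled plus 0.24 uM Alexa 594-labeled, final) in 100 mM sodium acetate pH 7 was mixed with compound and 20 uM heparin and incubated 6 hr at 37 C.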
Tau fibril FP = blocks human tau fibril formation measured by polarization | K18 P301L tau heparin fibrillization, Alexa594 FP, 6 h | 280,000 tested, 0.39% active | P10636 | Potency, µM (top dose mostly 57.7 µM), inactives show at the highest dose activity, negative = inhibition, hits mostly inhibitors; note: nearly all actives have a fitted effect of over 55% in size
Target sequence (P10636 561-689 P618L limits assumed): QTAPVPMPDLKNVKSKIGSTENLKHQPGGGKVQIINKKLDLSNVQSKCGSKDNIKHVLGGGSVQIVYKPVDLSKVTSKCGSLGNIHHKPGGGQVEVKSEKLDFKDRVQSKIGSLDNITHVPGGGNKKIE
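Heparin (20 uM) drove fibril formation of recombinant tau K18 P301L, 15 uM unlabeled with 0.24 uM Alexa 594 label, for 6 hr at 37 C in 100 mM sodium acetate pH 7. Fluorescence polarization (555/632 nm) read 1 hr after 30 uM ThT.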
Tau fibril ThT = tau fibrillization inhibition (ThT binding); P10636; recombinant tau K18 P301L (four-repeat tau fragment), heparin-induced fibrillization, ThT fluorescence; Potency, µM (series often up to 57.4 µM), for the others: at the highest dose activity, negative = inhibition, hits mostly inhibitors; 270,000 tested, 2.1% active; note: nearly all actives have a fitted effect of over 55% in size
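Heparin-induced (20 uM) aggregation of recombinant human K18 P301L tau, 15 uM unlabeled with 0.24 uM labeled, pH 7 acetate buffer, 6 hr at 37 C with compound. Fibrils quantified by 30 uM ThT fluorescence after 1 hr ambient incubation.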
PLK1 PBD inh = blocks phosphopeptide binding to human PLK1 polo-box domain | AID 720504 | Potency, µM, for inactives: max response, negative = inhibition, actives largely listed as inhibitors | Plk1 PBD binding of FITC phosphopeptide, fluorescence polarization | P53350 | 360,000 tested, 2.8% active; note: series mostly up to about 57 µM; nearly all actives have a fitted effect of over 65% in size
The depositor's hits bear a star; ? = inconclusive; . = no result shown; ! = not active in a repeat; [ ] = dose if it differs, or a comment. Calls come from the whole dose curve; as a rule, active = well fitted curve in the direction sought with a large enough effect; inconclusive = small, poorly fitted or top-dose-only effect, or another doubt; inactive = no such curve, though single readings can be large; an effect the other way counts as inactive or inconclusive. Unless noted, % is set by controls: 0 for no effect and ±100 for the full control effect; potency is the fitted concentration of half-maximal effect.

SMILES	Sfp PPTase inh	VDR inh	Tau fluor cs	Tau fibril FP	Tau fibril ThT	PLK1 PBD inh
COc1cc(-c2nc(-c3ccccc3)c(-c3ccc(F)cc3)[nH]2)cc2c1OCO2	7%	-5%	?	6%	-1%	-2%
COc1ccc(NC(=O)CSc2nc3ccccc3c(=O)n2CCNC(C)=O)c(OC)c1	25µM*	1%	-6%	-7%	-6%	-7%
CCn1cc(C(=O)NC(=S)Nc2cccc(O)c2)cn1	79µM*	4%	-11%	-2%	-13%	-7%
COc1cccc(N2CC(C(=O)Nc3nnc(SCC(=O)c4ccccc4)s3)CC2=O)c1 (stereo not given)	79µM*	4%	?	-9%	-17%	-14%
COc1cccc(C2Nc3c(F)cc(Br)cc3C3C=CCC32)c1OC (stereo not given)	-12%	-4%	-28%	-8%	-17%	4%
CCOc1ccc(C(=O)NC(=S)Nc2cccnc2)cc1[N+](=O)[O-]	-25%	?	-14%	-5%	-18%	6µM*
COc1cccc(CN2CCN(C(=O)c3cccc4ccccc34)CC2)c1OC	?	-9%	-15%	-7%	-15%	0%
O=c1cc(O)c2sc(Nc3ccc(F)c(Cl)c3)nc2[nH]1	-100%	?	?	?	28µM*	-4%
CCOC(=O)C1=C(N)Oc2c(c(=O)[nH]c3ccccc23)C1c1ccccc1 (stereo not given)	20µM*	-1%	3%	-3%	8%	-6%
O=C(CN1CCOCC1)Nc1ccccc1Sc1ccccc1	15%	-1%	-3%	7%	-6%	-1%
O=C(O)C(Cc1ccccc1)N1C(=O)/C(=C/C=C/c2ccco2)SC1=S (stereo not given)	40µM*	53%	?	?	7.9µM*	2.7µM*
CCOc1ccc(C2C(C#N)=C(N)SC(N)=C2C#N)cc1OC	50µM*	.	-25%	-3%	?	.
CCCCC(C(=O)NC1CCCC1)N(Cc1ccco1)C(=O)Cn1nnc(-c2ccc(F)cc2)n1 (stereo not given)	11%	-17%	-12%	-7%	-10%	24µM*
Cc1ccc(NC(=S)NNC(=S)Nc2ccc(C)cc2)cc1	.	79µM*	.	.	.	?
Cc1oc2ncn(CC(C)C)c(=O)c2c1C(=O)N(CCN(C)C)Cc1ccccc1	.	17%	-9%	-4%	-4%	.
CCOC(=O)C(C)Sc1nc(=O)n2ccccc2n1 (stereo not given)	6%	-13%	-5%	-3%	-3%	24µM*
O=S(=O)(Nc1nc2ccccc2nc1NCc1ccco1)c1ccc(Cl)cc1	1%	-1%	-20%	3%	?	?
COc1ccc(N2CCN(C(=O)CSc3ccccc3N)CC2)cc1	-24%	-4%	-14%	4%	?	24µM*
CCOC(=O)c1c(NC(=O)Cn2cnc([N+](=O)[O-])n2)sc(C)c1C	6%	-10%	-22%	0%	-9%	24µM*
CCCCC1=CC2=C(c3ccco3)C(=O)C(C)(OC(=O)c3ccc(OC)cc3)C(=O)C2=CN1CC1CC1 (stereo not given)	17%	-11%	?	4%[11.6 µM]	16µM*!	-19%
O=C(CC1CCCCC1)N=C1SC2CS(=O)(=O)CC2N1c1ccccc1 (stereo not given)	12%	-14%	.	.	.	27µM*
Cc1ccc(NC(=O)C(=Cc2ccc(C(=O)O)cc2)C(=O)Nc2ccc(C)cc2C)c(C)c1	-5%	25µM*	1%	3%	?	-7%
CCOc1cc(/C=N/O)ccc1OCC(=O)Nc1cccc(C)c1	-19%	-3%	-1%	4%	-1%	3%
S=C(Nc1ccc2nc(-c3ccccn3)c(-c3ccccn3)nc2c1)N1CCCCC1	0%	-19%	7%[2.34 µM]	7%[2.34 µM]	4%	?
O=C(Cn1nc(C(F)(F)F)c2c1CCC2)Nc1ccc(Cl)cc1	.	-5%	?	?	0%	.
SMILES	Sfp PPTase inh	VDR inh	Tau fluor cs	Tau fibril FP	Tau fibril ThT	PLK1 PBD inh
COc1ccc(C(=O)/C=C/c2ccc(O)cc2)c(O)c1CC=C(C)C	14%	-17%	16µM*[quencher]	?	25µM*	-11%
COCCNC(=S)N/N=C1\CC(C)CC(C)(C)C1 (stereo not given)	50µM*	?	2%	-7%	0%	-8%
CCCCNC(=O)COC(=O)c1c2c(nc3ccccc13)/C(=C\c1cccs1)CC2	.	7%	.	.	.	-7%
CC(=O)c1ccc(N2CCN(S(=O)(=O)c3ccc(-c4coc(C)n4)cc3)CC2)cc1	.	17%	-5%	-3%	-5%	.
COc1ccc(CN2CCc3c([nH]c4ccccc34)C2)c(OC)c1C	-24%	-9%	.	.	.	-9%
COCCCNC(=O)CSc1nc2cc3c(cc2c(=O)n1CCCCCC(=O)NCCc1ccc(OC)c(OC)c1)OCO3	.	16%	-3%	-4%	-4%	.
O=C(O)COc1ccccc1/C=N/Nc1ccc(S(=O)(=O)N2CCOCC2)cc1[N+](=O)[O-]	-6%	-14%	-11%	2%	?	-14%
CCOc1ccc(CCNC(=O)CN2C(=O)COc3ccc(S(=O)(=O)N4CCC(C)CC4)cc32)cc1	.	-14%	-28%	-4%	-13%	.
Cn1c(=O)c2c(ncn2CC(=O)N2CCN(S(=O)(=O)c3ccc(F)cc3)CC2)n(C)c1=O	.	2%	.	.	.	0%
O=C(Nc1ccc2c(c1)OCO2)C1CC(=O)N(c2ccc3c(c2)OCCO3)C1 (stereo not given)	12%	-10%	-7%	2%	-8%	-2%
CCOc1ccc(N=C(C)C2=C(O)c3ccccc3C2=O)cc1	?	-1%	?	-6%	.	-5%
CCc1ccc2oc(-c3cc(N)ccc3O)nc2c1	-16%	14%	?	11%	?	-12%
COc1ccc(NS(=O)(=O)c2cc(NC(=O)/C=C/c3cccs3)ccc2N2CCOCC2)cc1	12%	-22%	16µM*[quencher]	4%	-9%	?
COc1ccccc1-c1nn2c(C(F)(F)F)nnc2s1	16%	7%	0%	-2%	-2%	-9%
c1cc2c3c(cccc3c1)NC1(CCC3(CC1)Nc1cccc4cccc(c14)N3)N2	?	1%	13µM*[quencher]	-11%	16µM*	-8%
CC1OC(OC2C(OC3C(O[C@H]4CC[C@]5(C)C6C=C[C@]78OC[C@@]9(CC[C@@H](C)[C@H](C)C97)[C@H](O)C[C@@]8(C)[C@]6(C)CC[C@H]5C4(C)C)OC(C)C(O)C3O)OC(CO)C(O)C2O)C(O)C(O)C1O (stereo not given in full)	79µM*	.	-3%	-3%	-16%	.
CC(SCc1cc(=O)n2c([nH]c3ccccc32)c1C#N)C(=O)O (stereo not given)	-4%	79µM*	-8%	4%	?	13µM*
Cc1cccc2cc(C(c3nnnn3C3CCCC3)N3CCOCC3)c(=O)[nH]c12 (stereo not given)	-1%	-8%	-4%	-6%	-13%	-3%
CCN(CC)c1ccc(N=Cc2cc(Br)ccc2O)cc1	63µM*	?	?	?	16µM*	-5%
O=C(NNCS(=O)(=O)O)c1ccncc1	14%	1%	.	.	.	.
